HT1080NT lethal: qHTS for induction of synthetic lethality in tumor cells producing 2HG: qHTS for the HT-1080-NT fibrosarcoma cell line | HT-1080-NT fibrosarcoma viability, CellTiter-Glo ATP luminescence, 48 h | Potency, µM (top dose mostly 46.1 µM), most hits filed as cytotoxic | hit rate 1.6% among 360,000 | AID 686970, 2013;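 also: NT is the 2HG producing partner of a matched IDH1 knockdown line; nearly all actives have a fitted effect of over 55% in size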
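Viability by CellTiter-Glo luminescence after 48 h compound exposure at 37C of HT-1080-NT cells (750/well, RPMI, 5% FBS). % activity scaled between DMSO wells and medium-only wells, then curve-fitted and categorized by curve class.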
TDP1 cell noCPT: qHTS for Inhibitors of human tyrosyl-DNA phosphodiesterase 1 (TDP1): qHTS in cells in absence of CPT | DT40 Tdp1-/- hTDP1 cells, no CPT, ATP luminescence, 48 h | Potency, µM (series often up to 46.2 µM), most hits filed as inhibitors | hit rate 15% among 420,000 | AID 686978, 2013; also: nearly all actives have a fitted effect of over 55% in size
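Luminescent ATP content (CellTiter-Glo) served as the growth readout. Knockout chicken DT40 cells expressing human TDP1 were exposed to compounds without camptothecin for a minimum 48 hr at 37 °C.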
HT1080 IDH1KD tx: qHTS for induction of synthetic lethality in tumor cells producing 2HG: qHTS for the HT-1080-IDH1KD cell line. HT-1080 IDH1 knockdown viability, ATP luminescence, 48 h. Potency, µM (top dose mostly 46.1 µM), usual class: cytotoxic. hit rate 2% among 360,000. AID 686971, 2013
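Viability of IDH1-knockdown HT-1080 fibrosarcoma cells was assessed by CellTiter-Glo after 48 h at 37 °C with titrated compound; concentration-effect curves were classified by fit quality and response size.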
TDP1 cell CPT: qHTS for Inhibitors of human tyrosyl-DNA phosphodiesterase 1 (TDP1): qHTS in cells in presence of CPT | chicken DT40 Tdp1-/-;hTDP1 cells + 20 nM CPT, ATP luminescence, 48 h | Potency, µM (top dose mostly 46.2 µM), usual class: inhibitors | hit rate 12% among 420,000 | AID 686979, 2013; also: nearly all actives have a fitted effect of over 55% in size
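Chicken DT40 Tdp1-/- cells stably complemented with human TDP1 were seeded at 400 cells/well in medium containing 20 nM camptothecin, exposed to pin-transferred compounds, and grown at 37 °C for at least 48 hr. Viability was read as ATP luminescence.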
HepG2 tox: qHTS for Inhibitors of TGF-b: Cytotox Counterscreen; AID 588856, 2011; hit rate 0.76% among 410,000; HepG2 CAGA-GFP viability, ATP luminescence, 18 h; Potency, µM (top dose mostly 46.1 µM), most hits filed as cytotoxic
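HepG2 CAGA-GFP cells (1000/well, DMEM with 1% FBS) received compound, then TGF-beta at 500 pg/mL final, and were incubated 18 hours at 37 degrees C. Viability was read by CellTiter-Glo luminescence. Media-only wells were set as complete cell-killing and DMSO as no toxicity.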
TGFb inhibitor: qHTS for Inhibitors of TGF-b; HepG2 CAGA-GFP TGF-b/SMAD3 reporter, GFP fluorescence, 18 h; TGF-beta stimulated, 500 pg/mL final; Potency, µM (titrated, usually from 46.1 µM), usual class: inhibitors; hit rate 1.2% among 410,000; also: nearly all actives have a fitted effect of over 65% in size
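Inhibition of TGF-beta-driven CAGA-GFP reporter expression in HEPG2 cells is measured by cellular GFP fluorescence after 18 h stimulation with 500 pg/mL recombinant TGF-beta in 1% FBS medium at 37 degrees C.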
A number is an active result; i = inactive; ? = inconclusive; nt = no result shown; [ ] = remark or other dose. Sampled rows, rich in hits. Any-hit rate of the full collection: about 17%. Calls follow the shape of the dose curve; as a rule, active = well fitted curve in the direction sought with a large enough effect; inconclusive = small, poorly fitted or top-dose-only effect, or another doubt; inactive = no such curve, though single readings can be large; an effect the other way counts as inactive or inconclusive.

SMILES | HT1080NT lethal | TDP1 cell noCPT | HT1080 IDH1KD tx | TDP1 cell CPT | HepG2 tox | TGFb inhibitor
C[C@@H]1[C@H](O)C[C@@]23COC(=O)C2=CCCC3[C@@]1(C)CCC1COC(=O)C1 (some centres undefined) | ? | i | i | i | i | i
COc1cc(NC(=O)CSc2nnc(NC(C)C)s2)cc(OC)c1OC | i | ? | i | ? | i | i
Cc1ccc(S(=O)(=O)c2c(COC(=O)c3ccccc3Cl)c(-c3ccccc3)nn2C)cc1 | i | ? | i | ? | i | i
O=C(COC(=O)/C=C/c1ccc(OC(F)F)cc1)Nc1ccc(S(=O)(=O)N2CCCC2)cc1 | i | i | i | i | i | i
COc1ccc(CN(C)CC(=O)NC(=O)NCc2ccccc2)c(OC)c1 | i | ? | i | ? | i | i
CC(C)=CCC1C(=O)N(c2ccccc2)N(c2ccccc2)C1=O | nt | 3.8µM | nt | 3.8µM | nt | nt
O=C(N/N=C/c1cn(CC(=O)N2CCOCC2)c2ccccc12)c1cccnc1 | i | i | i | i | i | i
CC(C)(C)c1nn(-c2ccccc2)c2[nH]c(=O)c(CNc3ccc4c(c3)OCCO4)cc12 | ? | i | ? | i | i | ?
CCOc1ncccc1C(=O)NCc1ccc(OC)c(OC)c1 | i | ? | i | i | i | i
O=C(C[n+]1cccc2cc(Cl)ccc21)c1ccc(I)cc1 | nt | 11µM | nt | 11µM | i | ?
CCOc1ccc(/C=N/n2c(COc3ccccc3)n[nH]c2=S)cc1OC | i | ? | i | ? | i | i
CC1(C)Oc2cc3oc(-c4cc(O)cc(O)c4)cc3cc2CC1O (centres undefined) | i | ? | i | 21µM | i | i
N#Cc1nc(Nc2cc(F)cc(F)c2)c2ncn(CC(F)F)c2n1 | nt | nt | nt | nt | i | i
CC(=O)N1CCc2c(sc(NC(=O)C3CCCN3S(=O)(=O)c3cccs3)c2C(N)=O)C1 (centres undefined) | i | 16µM | i | 21µM | i | i
O=C(O)/C=C/c1cn(-c2ccccc2)nc1-c1ccccc1 | i | i | i | i | i | i
COc1ccc(C(=O)C2CCCN(Cc3ccc4nonc4c3)C2)cc1OC (centres undefined) | i | i | i | i | i | i
CCC1(C2CCN(C(=O)c3cc4ccccc4o3)CC2)NC(=O)N(CCc2scnc2C)C1=O (centres undefined) | nt | ? | nt | i[9.04 µM] | nt | nt
O=C(CCn1nnnc1CN1CCOCC1)N1CCC(c2cccc(Cl)c2)C1 (centres undefined) | i | i | i | i | i | i
Oc1ccc(Cl)cc1N=Nc1ccccc1 | i | i | i | i | i | i
C=CCn1c[n+](CC(=O)c2ccc(Br)s2)c2ccccc21 | i | 12µM | i | 21µM | i | i
CCCN1C(=O)C(Cc2nc3ccccc3c(=O)n2CC)c2ccccc21 (centres undefined) | nt | 5.17µM | nt | ? | i | nt
CCOc1ccc(C(=O)Nc2ccc(-c3cc4ccccc4oc3=O)cc2)cc1Br | nt | ? | nt | ? | i | i
COc1cccc(NC(=O)COC(=O)c2cc(=O)c3ccccc3o2)c1 | i | ? | i | ? | i | i
Cc1ccc(/C=N/Nc2nncn2N)cc1 | ? | i | ? | ? | i | 11µM
O=C(NCc1ccccc1Cl)c1ccc(NC(=O)c2nsc3ccccc23)cc1 | nt | 18µM | nt | 18µM | i | i
SMILES | HT1080NT lethal | TDP1 cell noCPT | HT1080 IDH1KD tx | TDP1 cell CPT | HepG2 tox | TGFb inhibitor
CCOC(=O)c1c(S(=O)(=O)NCc2cccs2)c(C)n(C)c1C | i | i | i | i | i | i
CN1CCN(C(=S)c2ccc(-c3cccc([N+](=O)[O-])c3)o2)CC1 | i | 23.1µM | i | i | i | ?
COc1ccc(CNC(=O)c2ccc3c(c2)N(Cc2ccc(C)cc2)CCS3)cc1 | nt | ? | nt | ? | i | i
CCOC(=O)Nc1ccc2c(c1)N(C(=O)CCN(C)C)c1ccccc1CC2 | i | i | i | i | i | ?
Cn1ccnc1SCC(=O)N(C1CCCCC1)C1CCCCC1 | i | 15µM | i | ? | i | i
COc1ccc(CN2CCC(CO)(Cc3cccc(C(F)(F)F)c3)CC2)cc1Cn1cccn1 | i | 18µM | i | ? | i | ?
CCC(C)NCCCCOc1ccc(Cl)cc1C (centres undefined) | ? | 21µM | ? | ? | i | i
COc1cc(C(=O)OCC(=O)NCC2CCCCC2)ccc1OCC(C)C | i | ? | i | ? | i | ?
COC(=O)c1ccc2nc(C)cc(Nc3cccc(Cl)c3C)c2c1 | nt | 13µM | nt | 12µM | i | i

Bioassay records from PubChem.
